Efflux pump inh = inhibitors of Candida efflux pumps in yeast, primary screen, S. cerevisiae, Nile Red, multiplex. 0.44% of 330,000 active. S. cerevisiae Candida pump triplex. inhibition, % at 10 µM;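 active = plate passing quality check with inhibition over a set limit, or well fluorescence over plate mean plus 4 SD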;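 also: Nile Red retained in pooled yeast measured as flow cytometry median fluorescence; higher means more Nile Red kept so more efflux inhibition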
VLA-4 inh = inhibition in human VLA-4 binding assay, primary screen, VLA-4 allosteric modulator project, MLPCN library, flow cytometry, VLA-4 expressing cells; 0.2% of 330,000 active; Integrin alpha-4 (Homo sapiens), P13612; AID 2557, 2010; ligand binding flow cytometry; inhibition, % (about 7 µM as worked out from the volumes in the protocol); in the data active = inhibition above about 50%
Bfl-1 A1 inh = caspase 3/7 activation in MEF A1-2A-BIM cells, primary screen, A1 inhibitor project, cell-based, luminescence, HTS; caspase activation, % (concentration not given with the values); Caspase-Glo 3/7 luminescence, 3 h; percent of clofoctol response, vehicle zero; 0.066% of 330,000 active;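 active = over half of replicate activation scores above 10%, or exactly half above 10 with the replicate mean above 10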
Mot1-301 SUMO = yeast Mot1-301 growth rescue at high temperature, primary screen, SUMOylation pathway inhibitor project, S. cerevisiae, ATP luminescence, 38.5C; AID 2716, 2010; growth rescue, % at 18.8 µM; 1% of 320,000 active; S. cerevisiae Mot1-301 growth rescue; percent above DMSO median, 100 means doubled;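 active = every valid replicate shows activation above 250% relative to neutral control wells; inactive = the rest, any valid replicate at or below 250%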
AHR act = AHR activators, primary screen, cell-based, luminescence, luciferase reporter, human; Aryl hydrocarbon receptor (Homo sapiens), P35869; AHR-responsive luciferase reporter cells; activation, % at 5 µM; 2.5% of 320,000 active; AID 2796, 2010; in the data active = activation above about 47%
ALR H2O2 inh = inhibitors of human ALR sulfhydryl oxidase, primary screen, biochemical, H2O2 detection, HRP-luminol luminescence, single point; purified ALR, DTT oxidation; inhibition, % (test concentration not listed); 3.8% of 290,000 active;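 active = mean replicate inhibition above about 79%, with every replicate also reaching it, limit read from the data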
Large screens that a line does not name were inactive. A selection: hits, their analogues and other compounds. The true share with any hit is near 7.2%.

CC1CCN(CC(=O)NCc2ccco2)CC1	none
CN1CCN(c2ccc(NC(=O)c3ccc(-c4ccccc4F)o3)cc2)CC1	Bfl-1 A1 inh inconclusive, AHR act 63.8 (no result: ALR H2O2 inh)
Cc1cccc(C(=O)NC2CCN(S(=O)(=O)c3ccc(F)cc3)CC2)c1	none
NCc1ccccc1COc1ccccc1	none
CCOc1ccc(-c2csc(NC(=O)CSC3=NC(=O)CN3C(C)=O)n2)c2ccccc12	ALR H2O2 inh 99
O=C(CCCN1C(=O)c2ccccc2C1=O)OC1CSCC1NC(=O)c1ccccc1 (centres undefined)	Mot1-301 SUMO 299
CN1CCN(Cc2c(C(=O)N/N=C/c3cccc(Br)c3)nnn2-c2nonc2N)CC1	none
Cc1ccc(NC(=O)C2C(=O)N(C)c3ccccc32)cc1 (centres undefined)	AHR act 73
O=C(NC1CC1)c1cc2c(F)cccc2s1	none (no result: ALR H2O2 inh)
Cc1ccc(N2CCN(c3ccc(C)cc3)C2c2ccncc2)cc1	none
O=C(CNS(=O)(=O)c1ccccc1)N/N=C/c1ccc(O)cc1	ALR H2O2 inh 99.0
Cc1cccc(C)c1NC(=S)N(CCN(C)C)C(C)c1ccccn1 (centres undefined)	none
O=C(CSc1nc2c(sc3ccccc32)c(=O)n1-c1ccccc1)NCc1ccco1	AHR act 113.4
CCOc1ccc(NCc2cccn2-c2nnc(N3CCC(C(=O)NCCCN4CCCCC4C)CC3)s2)cc1 (centres undefined)	ALR H2O2 inh 99
CCOc1cc(/C=N/NC(=O)N/N=C/c2ccc(O)c(OCC)c2)ccc1O	ALR H2O2 inh 99
CCN(C(=O)COC(=O)c1ccccc1NC(=O)c1ccco1)C1CCS(=O)(=O)C1 (centres undefined)	Mot1-301 SUMO 418
CCC(C(=O)N1CCN(c2cccc(Cl)c2)CC1)c1ccccc1 (centres undefined)	none
S=c1[nH]nc(-c2ccncc2)n1Cc1ccco1	ALR H2O2 inh 96
CCOc1ccc(N(CC(=O)Nc2cccc(Cl)c2)S(=O)(=O)c2c(C)noc2C)cc1	ALR H2O2 inh 97
COc1ccc(/C=N/NC(=O)c2ccc(C)nc2)cc1O	ALR H2O2 inh 97.4
COc1ccccc1NC(=O)CC(=O)Nc1ccccc1OC	AHR act 69
O=C(NCCO)N1c2ccccc2Sc2ccccc21	none
CCOc1ccc(CCNC(=O)CSc2ncn[nH]2)cc1OCC	none
Cc1ccc2nc(N/N=C/c3ccccc3C#N)nc(-c3ccccc3)c2c1	none
COc1ccc(N(C(=O)CSCC(=O)Nc2cc(C)on2)C(C(=O)NC2CCCCC2)c2ccc(O)c(O)c2)cc1 (centres undefined)	ALR H2O2 inh 85.0
O=C(NC(=S)NCc1ccccc1)c1ccccc1[N+](=O)[O-]	none
COc1ccc(CNC(=S)N/N=C/c2ccc(OC)c(OC)c2)cc1	none
O=C(CCC1N=C2c3ccccc3N=C(SCc3ccc(Cl)cc3)N2C1=O)NCc1ccco1 (centres undefined)	ALR H2O2 inh 97.6
COc1ccccc1N1CC(C(=O)Nc2nnc(SCc3cccnc3)s2)CC1=O (centres undefined)	ALR H2O2 inh 88
COc1ccc(CNC(=O)c2ccc(Cl)c(S(=O)(=O)N3CCOCC3)c2)cc1OC	none
COc1ccc(Oc2ccc(/C=C/C(=O)c3ccc(O)cc3)cc2[N+](=O)[O-])cc1	ALR H2O2 inh 96.0
O=C1NC2(CCCCC2)C(=O)N1Cc1cccc(C(F)(F)F)c1	none (no result: Mot1-301 SUMO)
Cc1csc2ncc(C(=O)NCc3ccc4c(c3)OCO4)c(=O)n12	AHR act 78
O=C(O)CCc1ccc(-c2ccc(Cl)cc2)n1Cc1ccco1	none
CN(CC(=O)Nc1cccc(F)c1)C(=O)c1ccc(N2CCCCC2)c([N+](=O)[O-])c1	none
CC(=O)/C=C/c1ccc2ccccc2n1	ALR H2O2 inh 97.6
CCc1cc(C(=O)c2ccc(OC)cc2)c(NC(=O)CC(C)(C)CC(=O)O)s1	ALR H2O2 inh 81
CC1CCc2c(sc3ncnc(NCCCOC(C)C)c23)C1 (centres undefined)	AHR act 61.1

Screens from PubChem BioAssay.
